An excerpt weighted towards active compounds, which were near 2.4% of everything screened.
C diff HTS: inhibitors of Clostridium difficile growth; actives 0.25% (n = 86,000); Clostridium difficile clinical isolate growth, OD600, 24 h; stronger effect = lower value; growth activity, negative = inhibition, % at 16 µg/mL (by protocol);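 active means mean growth activity at or below -80% and every replicate also at or below -80%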;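 further: 0% = DMSO wells and -100% = levofloxacin 16 µg/mL wells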
Pf Dd2 growth: P. falciparum Dd2 growth inhibition. SYBR Green, 72 h; stronger effect = lower value. activity change, % at 10 µM. actives 2.3% (n = 94,000); in the data active means activity change below about -80%
Numbers without * were called inactive; x = not tested or not shown; ! = not active in a repeat.

SMILES | C diff HTS | Pf Dd2 growth
Cc1noc(C)c1NC(=O)N(C)C[C@@H]1Oc2c(NC(=O)C3CCCCC3)cccc2C(=O)N([C@@H](C)CO)C[C@@H]1C | -4 | 38
Cc1noc(C)c1S(=O)(=O)N(C)C[C@@H]1OCCCC[C@@H](C)Oc2ccc(NC(=O)Nc3cccc4ccccc34)cc2C(=O)N([C@H](C)CO)C[C@H]1C | -4 | -82*
O=C(c1ccccc1F)N1C[C@H]2[C@@H](c3ccccc31)[C@@H](CO)N2C(=O)C1CCCC1 | 0 | 19
COc1ccc(S(=O)(=O)N(C)C[C@@H]2OCCCC[C@H](C)Oc3ccc(NC(=O)C4CCCCC4)cc3C(=O)N([C@H](C)CO)C[C@H]2C)cc1 | -8 | -86*
CC(C)C#Cc1ccc([C@@H]2[C@H](CO)N3CCCCN(C(=O)c4ccc5c(c4)OCO5)C[C@@H]23)cc1 | -15 | -83*
CCCNC(=O)N1[C@H](CO)[C@@H](c2ccc(-c3ccccc3)cc2)[C@@H]1CNC(C)=O | -1 | 2
CCCNC(=O)N1CC2(CCN(CC3CCOCC3)CC2)c2c(n(C)c3cc(OC)ccc23)[C@@H]1CO | -7 | -12
C[C@@H]1CN([C@@H](C)CO)C(=O)c2cc(NC(=O)Nc3cccc4ccccc34)ccc2O[C@@H](C)CCCCO[C@@H]1CN(C)C(=O)c1ccccc1 | -2 | -44
C[C@@H]1CN([C@H](C)CO)C(=O)c2cc(-c3cccnc3)cnc2O[C@@H]1CN(C)C(=O)Nc1ccccc1 | -4 | 34
Cc1noc(C)c1NC(=O)N(C)C[C@@H]1Oc2c(NS(=O)(=O)c3ccc(Cl)cc3)cccc2C(=O)N([C@@H](C)CO)C[C@@H]1C | -4 | 9
O=C([C@H]1N[C@H]2c3ccc(/C=C/c4ccccc4)c(=O)n3C[C@H]2[C@@H]1CO)N1CCCCC1 | -3 | x
C[C@H]1CN([C@@H](C)CO)C(=O)c2cc(NC(=O)C3CC3)ccc2O[C@H]1CN(C)Cc1ccc(C(=O)Nc2ccccc2N)cc1 | 17 | -53
C[C@H](CO)N1C[C@H](C)[C@@H](CN(C)CC2CCCCC2)Oc2ccc(NC(=O)Nc3ccc4c(c3)OCO4)cc2CC1=O | 0 | -41
COc1ccc(S(=O)(=O)Nc2ccc3c(c2)CC(=O)N([C@H](C)CO)C[C@H](C)[C@H](CN(C)S(=O)(=O)c2ccc(C)cc2)O3)cc1 | 5 | -86*
COc1cccc(C(=O)Nc2ccc3c(c2)C(=O)N(C)C[C@@H](OC)[C@@H](C)CN[C@@H](C)CO3)c1 | x | 17
C[C@H](CO)N1C[C@H](C)[C@H](CN(C)S(=O)(=O)c2ccc(C(F)(F)F)cc2)OCc2ccccc2-c2c(n(C)c3ccccc23)C1=O | -1 | -94*
C/C=C/c1cnc2c(c1)C(=O)N([C@H](C)CO)C[C@@H](C)[C@@H](CN(C)C(=O)CN1CCOCC1)O2 | 8 | -2
CCCC(=O)Nc1ccc2c(c1)C(=O)N(C)C[C@@H](OC)[C@H](C)CN(C(C)=O)[C@@H](C)CO2 | -1 | 18
COc1ccc2c3c(n(C)c2c1)[C@@H](CO)NCC31CCN(Cc2ccc(-c3ccccn3)cc2)CC1 | -7 | -88*
C[C@@H]1CN([C@H](C)CO)S(=O)(=O)c2ccc(Br)cc2O[C@H]1CN(C)Cc1ccncc1 | 3 | -27
COc1ccc2c3c(n(C)c2c1)[C@@H](CO)NCC31CCN(Cc2ccccc2F)CC1 | 9 | -78
COc1cccc(CN2C[C@@H]3N[C@H](C2)C3c2ccc(-c3ccncc3)cc2)c1 (stereo partly drawn) | -3 | -89*!
C/C=C/c1ccc(C2[C@@H]3CN(Cc4cc(OC)cc(OC)c4)C[C@H]2N3)cc1 (stereo partly drawn) | 21 | -68
C[C@H]1CCCCO[C@H](CN(C)Cc2ccc(C(F)(F)F)cc2)[C@@H](C)CN([C@@H](C)CO)C(=O)c2cc(NC(=O)Nc3ccc(F)cc3)ccc2O1 | x | -2
COc1ccc2c3c(n(C)c2c1)[C@@H](CO)NCC31CCN(Cc2cc(-c3ccccc3)on2)CC1 | -18 | -72
SMILES | C diff HTS | Pf Dd2 growth
CCNC(=O)Nc1ccc2c(c1)C(=O)N(C)[C@H]1CC[C@H](CC(=O)NCC3CCCCC3)O[C@H]1CO2 | -2 | 1
O=S(=O)(c1ccc(F)cc1)N1C[C@@H]2N[C@H](C1)C2c1ccc(/C=C/c2ccccc2)cc1 (stereo partly drawn) | -99*! | -40
C[C@H](CO)N1C[C@H](C)[C@@H](CN(C)CC2CC2)Oc2c(NC(=O)C3CCCCC3)cccc2C1=O | -3 | -1
Cc1ccc(-c2ccc(C3[C@@H]4CN(Cc5cccnc5)C[C@H]3N4)cc2)cc1 (stereo partly drawn) | 3 | -91*!
O=C(Cc1ccccc1)N1CC(=O)N2[C@H](CO)[C@H](c3ccc(C#Cc4ccccc4)cc3)[C@@H]2C1 | 1 | 5
CO[C@@H]1CN(C)C(=O)c2ccc(NC(=O)c3nc4ccccc4s3)cc2OC[C@H](C)N(Cc2ccncc2)C[C@@H]1C | x | -96*
COc1ccc(S(=O)(=O)Nc2ccc3c(c2)C(=O)N([C@H](C)CO)C[C@@H](C)[C@H](CN(C)C(=O)Cc2ccccc2)OCCCC[C@@H](C)O3)cc1 | 2 | -56
COCC(=O)Nc1ccc2c(c1)C(=O)N(C)[C@H]1CC[C@H](CC(=O)Nc3ccccc3F)O[C@@H]1CO2 | 2 | -1
COc1ccccc1S(=O)(=O)N(C)C[C@@H]1Oc2cc(C#CCC(C)C)ccc2S(=O)(=O)N([C@H](C)CO)C[C@@H]1C | 10 | -85*!
Cc1noc(C)c1NC(=O)N[C@H]1CC[C@@H](CC(=O)Nc2ccccc2)O[C@@H]1CO | 0 | x
C[C@@H]1CN([C@H](C)CO)C(=O)c2cc(NC(=O)C3CCCCC3)ccc2O[C@@H](C)CCCCO[C@@H]1CN(C)S(=O)(=O)c1ccccc1 | -7 | -82*
Cc1noc(C)c1S(=O)(=O)N(C)C[C@H]1OCCCC[C@@H](C)Oc2ccc(NC(=O)Nc3ccc(C(F)(F)F)cc3)cc2C(=O)N([C@@H](C)CO)C[C@H]1C | -1 | -71
COc1ccc2c3c([nH]c2c1)[C@@H](CO)N(Cc1ccccc1)CC31CN(CC2CC2)C1 | x | -36
COc1ccc(S(=O)(=O)N(C)C[C@H]2Oc3cc(C#CC4CCCCC4)ccc3S(=O)(=O)N([C@H](C)CO)C[C@@H]2C)cc1 | x | -85*
CCCN(C)C[C@@H]1Oc2ncc(-c3ccccc3)cc2C(=O)N([C@@H](C)CO)C[C@@H]1C | x | 27
O=C(C[C@H]1CC[C@@H]2[C@H](COC[C@H](O)CN2C(=O)Nc2ccc(C(F)(F)F)cc2)O1)NCC1CCCCC1 | -102*! | -45
O=C(Nc1ccc(C(F)(F)F)cc1)N1C[C@@H]2N[C@H](C1)C2c1ccc(-c2cccc(F)c2)cc1 (stereo partly drawn) | -99* | -83*!
COc1ccc(OC(=O)N(C)C[C@H]2OCc3ccccc3-c3ccccc3C(=O)N([C@H](C)CO)C[C@H]2C)cc1 | -9 | -18
C[C@@H]1CCCCO[C@@H](CN(C)C(=O)Nc2ccc3c(c2)OCO3)[C@@H](C)CN([C@H](C)CO)C(=O)c2cc(NC(=O)Cc3ccccc3)ccc2O1 | 0 | -34
